Measurements reported in PubChem BioAssay AID504832 (National Center for Advancing Translational Sciences (NCATS), 2011).
Screen size: about 310,000 compounds; about 18,000 (5.8%) were called active. Another 22% or so got no clear call; they are omitted. Calls follow the shape of the dose curve; as a rule, active = well fitted inhibition curve with a large enough effect; inconclusive = small, poorly fitted or top-dose-only effect, or another doubt; inactive = no such curve, though single readings can be large or run the other way. The list comes from a sample in which actives are over-represented; it also holds similar structures and randomly drawn compounds. A call without a number means that no potency is given here.

Assay: Primary qHTS for delayed death inhibitors of the malarial parasite plastid, 48 hour incubation
Conditions: P. falciparum luciferase growth in erythrocytes; series mostly up to 28.7 µM
Procedure, shortened: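 Firefly luciferase activity from engineered P. falciparum reports growth; inhibitors lower the luminescent signal. Cultures contained 2% hematocrit erythrocytes at 0.1% final parasitemia.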
Potency is read from the fitted curve at half-maximal effect.

Row | SMILES | Potency | activity change, negative = inhibition
1 | CC(NC(=O)c1ccccc1F)c1cccc2ccccc12 (stereo unspecified) | inactive | 
2 | COc1ccc(S(=O)(=O)N2CCN(CC(=O)NCC3(N4CCOCC4)CCCCC3)CC2)cc1 | 9.28 µM (active) | 
3 | CC(NC(=O)CSc1nc2c(cc1C#N)CN(C)CC2)c1ccccc1 (stereo unspecified) | 10.4 µM (active) | 
4 | O=C(CN1C(=O)S/C(=C\c2ccccc2F)C1=O)NCCCn1ccnc1 | inactive | 
5 | CCOC(=O)c1ccccc1C(=O)N1CCOCCOCCOCC1 | inactive | 
6 | COc1cccc(C(=O)Nc2ccc(N3CCCC3)cc2)c1 | inactive | 
7 | Brc1ccccc1/C=N/Nc1nc2ccccc2o1 | inactive | 
8 | Cc1ccc(C)c(C(=O)N2CCC(n3nccc3NC(=O)C3CC3)CC2)c1 | inactive | 
9 | O=C(CSc1ccc(-c2cccs2)nn1)Nc1ccccc1F | inactive | 
10 | Cn1nc(C(F)(F)F)c(-c2ccc(F)cc2)c1NC(=O)CSCC(=O)O | inactive | 
11 | COc1cccc(NC(=O)c2cc(S(=O)(=O)N3CCc4ccccc43)cn2C)c1 | inactive | 
12 | CC1=C(C(=O)NC2CC(C)(C)Cc3c2cnn3-c2ccc(C)cc2)OCCO1 (stereo unspecified) | inactive | 
13 | NS(=O)(=O)c1cccnc1Nc1cccc(Cl)c1 | inactive | 
14 | CC(C)S(=O)(=O)c1csc(NC(=O)Nc2ccc(Cl)cc2)c1Cl | 5.22 µM (active) | 
15 | CCCCn1c(N)c(N(CC)C(=O)c2ccccc2C(F)(F)F)c(=O)[nH]c1=O | inactive | 
16 | COc1cc(C2C(C#N)=C(C)NC3=C2C(=O)CC(C)(C)C3)ccc1O (stereo unspecified) | 10.4 µM (active) | 
17 | Cc1c(C)n2c(SCC(=O)N3CCCC3)nnc2[nH]c1=O | inactive | 
18 | Cc1ccc(N2CC(C(=O)Nc3cc(Cl)ccc3-n3cncn3)CC2=O)cc1 (stereo unspecified) | inactive | 
19 | Cc1cc(Nc2ccc(N3CCOCC3)cc2)c2cccc(C)c2n1 | 4.15 µM (active) | 
20 | Cc1cccn2c(=O)c(/C=C(\C#N)S(=O)(=O)c3ccc(Cl)cc3)c(N3CCC(C(N)=O)CC3)nc12 | inactive | 
21 | CCN(CC)C(=O)c1nc[nH]c1C(=O)N(C)Cc1ccccc1 | inactive | 
22 | COc1ccccc1NC(=O)c1cc(Cl)nnc1Cl | inactive | 

Row | SMILES | Potency | activity change, negative = inhibition
23 | COc1cccc(NC(=O)CN2CCN(CC(=O)Nc3ccccc3Cl)CC2)c1 | inactive | 
24 | Cn1cnnc1SCc1nnc(-c2ccccc2Br)o1 | inactive | 
25 | O=C(Nc1ccc(Cl)cc1)c1cccc(OC(=S)N2CCOCC2)c1 | inactive | 
26 | CCc1ccc(-c2nn(-c3ccccc3)cc2CSC(=N)N)cc1 | 4.15 µM (active) | 
27 | CCc1ccc(NC(=O)C(=O)NNC(=O)c2cccs2)cc1 | inactive | 
28 | O=C(OCCN=C1NS(=O)(=O)c2ccccc21)c1cccc([N+](=O)[O-])c1 | inactive | 
29 | N#CC1=C(SCc2ccccc2)NC(=O)C(C#N)C12CCCC2 (stereo unspecified) | inactive | 
30 | COc1ccc(/C=C/C(=O)OCC(=O)Nc2cccc(Oc3ccccc3)c2)c(OC)c1 | inactive | 
31 | COc1cccc(NC(=O)c2ccccc2N(Cc2ccccc2)S(C)(=O)=O)c1 | inactive | 
32 | O=C(O)CSc1ccc(S(=O)(=O)N2CCCC2)cn1 | inactive | 
33 | Cc1ccc2occ(/C=N/NC(=O)c3ccccc3C)c(=O)c2c1 | inactive | 
34 | O=C(Nc1nc2ccc([N+](=O)[O-])cc2s1)c1ccncc1 | inactive | 
35 | N#Cc1cccc(CSc2ncnc(N)n2)c1 | inactive | 
36 | CCCc1c(C(=O)N/N=C(\C)CCc2ccc(OC)cc2)nnn1-c1nonc1N | inactive | 
37 | CCOC(=O)C1(Cc2cccc(OC)c2)CCCN(C(=O)CCSC)C1 (stereo unspecified) | inactive | 
38 | Cc1cccc(OCC(=O)NC2CC(C)(C)NC(C)(C)C2)c1 | inactive | 
39 | CSc1nccc(NC(=O)c2ccc(C(C)(C)C)cc2)n1 | inactive | 
40 | O=C(C1CCCN(S(=O)(=O)c2ccccc2)C1)N1CCN(c2ccc(F)cc2)CC1 (stereo unspecified) | 13.1 µM (active) | 
41 | CSCC[C@H](NC(=O)N1CCn2c1nc1ccccc12)C(=O)NCc1ccc2c(c1)OCO2 | inactive | 
42 | O=C(Nc1ccc(CN2CCOCC2)cc1)c1cc(Cl)ccc1Cl | inactive | 
43 | COc1ccccc1CCNC(=O)c1c(C)nn(CC(C)C)c1Cl | inactive | 
44 | COc1ccc(S(=O)(=O)N2CCOCC2)cc1NC(=O)CSc1cc(C)ccc1C | inactive | 

Row | SMILES | Potency | activity change, negative = inhibition
45 | N#CCc1ccc(NC(=O)c2ccccc2C(=O)Nc2ccc(CC#N)cc2)cc1 | inactive | 
46 | COc1ccc(Cc2nc(-c3ccccn3)no2)cc1OC | inactive | 
47 | COc1ccc(-c2nc(CS(=O)(=O)CC(=O)NCc3cccc(Br)c3)c(C)o2)cc1 | inactive | 
48 | CN(c1ccccc1)S(=O)(=O)c1cccc(NC(=O)Cc2c(F)cccc2Cl)c1 | inactive | 
49 | O=S1(=O)N=C(N(CCO)/N=C/c2ccccc2F)c2ccccc21 | inactive | 
50 | Nc1c(C(=O)OCC(=O)Nc2ccc(OC(F)F)cc2)[nH]c(=O)[nH]c1=O | inactive | 
51 | O=C(CCc1nnc2ccc(NCc3ccco3)nn12)Nc1cc(F)ccc1F | inactive | 
52 | COc1ccc(NS(=O)(=O)c2ccc(F)cc2F)cn1 | inactive | 
53 | CN(Cc1ccccc1)C(=O)c1cccc(C(=O)N(C)Cc2ccccc2)c1 | inactive | 
54 | COc1ccccc1NC(=O)c1cc(Cl)nc2ccccc12 | inactive | 
55 | CC(=O)Nc1ccc(C(=O)N(C2=NC(C)CS2)c2ccc(Cl)cc2)cc1 (stereo unspecified) | inactive | 
56 | Cc1ccc(CC(=O)Nc2ccc(S(=O)(=O)N3CCOCC3)cc2)cc1C | 9.28 µM (active) | 
57 | CC(CC(=O)N1CCN(c2ccccc2)CC1)c1ccccc1 (stereo unspecified) | inactive | 
58 | COCCNc1cc(NCCOC)c([N+](=O)[O-])cc1[N+](=O)[O-] | inactive | 
59 | Cc1ccc(S(=O)(=O)Oc2ccc(/C=N/NC(=O)c3ccncc3)cc2)cc1 | inactive | 
60 | O=C1Nc2ccccc2/C1=C/c1ccnc2ccccc12 | inactive | 
61 | O=C(NCCc1ccccn1)c1nc(Cn2cc([N+](=O)[O-])cn2)no1 | inactive | 
62 | CNC(=O)c1ccsc1NC(=O)c1ccc(S(=O)(=O)N2CCOCC2)cc1 | inactive | 
63 | CCOCCCNC(=O)C1(O)c2cc(Br)ccc2NC(=O)N1c1ccc(C)c(C)c1 (stereo unspecified) |  | -7.48% [at 0.00184 µM] (inactive)
64 | Cc1ccc(S(=O)(=O)N(C)CC(=O)NCCc2c[nH]c3ccccc23)cc1 | inactive | 
65 | Cc1cc(C)cc(NC(=S)NC2CC3CCCC(C2)N3Cc2cccs2)c1 (stereo unspecified) | 9.28 µM (active) | 
66 | CN(Cc1ccccc1)S(=O)(=O)c1nnc(NC(=O)c2ccccc2F)s1 | inactive | 

Row | SMILES | Potency | activity change, negative = inhibition
67 | O=S(=O)(NCCS(=O)(=O)N1CCN(c2ccccc2)CC1)c1ccc(F)cc1 | inactive | 
68 | CCCc1nn(C)c2c(=O)[nH]c(-c3cc(S(N)(=O)=O)ccc3OCC)nc12 | inactive | 
69 | COc1ccc(NCCc2ccccn2)cc1 | inactive | 
70 | OC(COc1ccc(F)cc1Cl)CN1CCc2ccccc2C1 (stereo unspecified) | inactive | 
71 | Cc1c(CN2CCC(CO)(CCOc3ccccc3)CC2)[nH]c2ccc(Cl)cc12 | 3.7 µM (active) | 
72 | CCn1cc(C(=O)NCCCN2CCCCCC2)c(=O)c2cc(S(=O)(=O)N3CCc4ccccc4C3)ccc21 | 5.22 µM (active) | 
73 | O=C1NC(=O)C(c2ccc(Cl)cc2)N1 (stereo unspecified) | inactive | 
74 | O=C(CSc1nccc(=O)[nH]1)Nc1ccc(N2CCOCC2)c(Cl)c1 | inactive | 
75 | Cc1ccc(-c2csc(NC(=O)c3cccs3)n2)cc1 | inactive | 
76 | Cc1ccc(S(=O)(=O)NCCC(=O)NC2CCN(Cc3ccccc3)CC2)cc1 | inactive | 
77 | COC(=O)COc1ccc(S(=O)(=O)N2CCOCC2)cc1 | inactive | 
78 | COc1ccc2oc(=O)cc(CN3CCOCC3)c2c1 | inactive | 
79 | COc1cc(CNc2ncn[nH]2)ccc1OCc1ccccc1C | inactive | 
80 | CNC(=O)N1c2ccccc2C=Cc2ccccc21 | inactive | 
81 | COc1ccc(C(CNC(=O)c2ccc(NS(=O)(=O)c3ccc(F)c(C)c3)cc2)N(C)C)cc1 (stereo unspecified) | 14.7 µM (active) | 
82 | COc1ccc(O)c(C(=O)c2cnc3onc(C(C)C)c3c2)c1 | 2.62 µM (active) | 
83 | O=C(CC1Nc2ccccc2NC1=O)Nc1ccccc1 (stereo unspecified) | 11.7 µM (active) | 
84 | CCn1c(=S)sc2c(=O)n(CC(=O)Nc3cccc(Br)c3)c(C)nc21 | inactive | 
85 | COc1ccc2c(c1)C=CC1(O2)N(CCO)c2ccccc2C1(C)C (stereo unspecified) | 13.1 µM (active) | 
86 | CCOc1ccc(-c2nnc3ccc(SC)nn23)cc1 | inactive | 
87 | CC(C)OC(=O)CN1C(=O)c2ccccc2C1=O | inactive | 
88 | Cc1cc(NC(=O)Nc2c[nH]c(=O)[nH]c2=O)ccc1Br | inactive | 

Row | SMILES | Potency | activity change, negative = inhibition
89 | CCOc1ccc(CCNC(=O)COC(=O)c2ccc(F)c(S(=O)(=O)N3CCOCC3)c2)cc1OCC | 14.7 µM (active) | 
90 | CCn1c(SCC(=O)NCC2CCCO2)nc2ccccc21 (stereo unspecified) | inactive | 
91 | CCC(=O)Nc1ccc(Nc2nc(Cl)nc(Nc3ccc(NC(=O)CC)cc3)n2)cc1 | inactive | 
92 | COc1ccc(C)cc1N(CC(=O)NC(C)c1ccccc1)S(C)(=O)=O (stereo unspecified) | inactive | 
93 | CC1CCN(S(=O)(=O)c2ccc3c(c2)n(C)c(=O)n3C)CC1 | inactive | 
94 | Cc1cc(C)c2nc3nc(C)cc(C)c3c(N)c2c1 | 2.33 µM (active) | 
95 | C=CCn1cc(C(=O)NCc2ccc(Cl)cc2)c(=O)c2cc(S(=O)(=O)N(CC)CC)ccc21 | 11.7 µM (active) | 
96 | CCCc1cc(=O)oc2c(C)c(O)c(CN3CCCCC3)cc12 | 1.65 µM (active) | 
97 | Cc1ccc(C(=O)N2CCC(n3nccc3NC(=O)Nc3cccc(F)c3)CC2)cn1 | inactive | 
98 | CCCCn1c(N)c(N(Cc2ccccc2OC)C(=O)COc2cc(C)ccc2Cl)c(=O)[nH]c1=O | inactive | 
99 | COc1ccc(Cl)cc1-n1c(C)cc(C(=O)OCC(=O)N2CC(=O)Nc3ccccc32)c1C | 5.22 µM (active) | 
100 | CCN1C(=O)[C@@H]2[C@@H](c3ccc(-c4ccccc4)cc3)N3CCCC[C@@]3(C(=O)OC)[C@@H]2C1=O | 9.28 µM (active) | 
101 | COc1ccc(C(=O)n2nc(C)c(Br)c2C)cc1OC | inactive | 
102 | COc1cc(OC)c(NC(=O)c2ccc(Br)o2)cc1Cl | 8.28 µM (active) | 
103 | COc1ccc(CNC(=O)CN(C(=O)c2csnn2)c2cnc3ccccc3c2)cc1 | inactive | 
104 | Cc1nnc(SCC(=O)N2CCc3ccccc3C2)s1 | inactive | 
105 | CCc1nc2cccnc2n1-c1ccc(C(=O)O)cc1 | inactive | 
106 | COc1ccccc1CCNS(=O)(=O)c1cn(C)nc1C | inactive | 
